From PubChem BioAssay AID588689 (Southern Research Specialized Biocontainment Screening …, 2011) come the findings set out here.

This test has as its target Genome polyprotein (Dengue virus type 2 (strain 16681-PDK53)) (UniProt P29991). Nature of the test: flavivirus cap methylation enzyme inhibition – biochemical, confirmation dose response, primary screen (AID 588689). Conditions: Dengue-2 NS5 methyltransferase capping enzyme assay, at 25 µM, stronger effect = higher value.
The mark [1] stands for this setting: measured here: pilot screen replicate inhibition.

The campaign covered roughly 340,000 compounds. About 1,000 (0.29%) were called active. No stated cut-off is given here; in the data, inconclusive means inhibition above about 29% without an active follow-up result; inactive means below that. The list is a sample of the results. Measured potencies and affinities stand elsewhere.

Genome polyprotein (Dengue virus type 2 (strain 16681-PDK53)), sequence (P29991 whole entry, looked up): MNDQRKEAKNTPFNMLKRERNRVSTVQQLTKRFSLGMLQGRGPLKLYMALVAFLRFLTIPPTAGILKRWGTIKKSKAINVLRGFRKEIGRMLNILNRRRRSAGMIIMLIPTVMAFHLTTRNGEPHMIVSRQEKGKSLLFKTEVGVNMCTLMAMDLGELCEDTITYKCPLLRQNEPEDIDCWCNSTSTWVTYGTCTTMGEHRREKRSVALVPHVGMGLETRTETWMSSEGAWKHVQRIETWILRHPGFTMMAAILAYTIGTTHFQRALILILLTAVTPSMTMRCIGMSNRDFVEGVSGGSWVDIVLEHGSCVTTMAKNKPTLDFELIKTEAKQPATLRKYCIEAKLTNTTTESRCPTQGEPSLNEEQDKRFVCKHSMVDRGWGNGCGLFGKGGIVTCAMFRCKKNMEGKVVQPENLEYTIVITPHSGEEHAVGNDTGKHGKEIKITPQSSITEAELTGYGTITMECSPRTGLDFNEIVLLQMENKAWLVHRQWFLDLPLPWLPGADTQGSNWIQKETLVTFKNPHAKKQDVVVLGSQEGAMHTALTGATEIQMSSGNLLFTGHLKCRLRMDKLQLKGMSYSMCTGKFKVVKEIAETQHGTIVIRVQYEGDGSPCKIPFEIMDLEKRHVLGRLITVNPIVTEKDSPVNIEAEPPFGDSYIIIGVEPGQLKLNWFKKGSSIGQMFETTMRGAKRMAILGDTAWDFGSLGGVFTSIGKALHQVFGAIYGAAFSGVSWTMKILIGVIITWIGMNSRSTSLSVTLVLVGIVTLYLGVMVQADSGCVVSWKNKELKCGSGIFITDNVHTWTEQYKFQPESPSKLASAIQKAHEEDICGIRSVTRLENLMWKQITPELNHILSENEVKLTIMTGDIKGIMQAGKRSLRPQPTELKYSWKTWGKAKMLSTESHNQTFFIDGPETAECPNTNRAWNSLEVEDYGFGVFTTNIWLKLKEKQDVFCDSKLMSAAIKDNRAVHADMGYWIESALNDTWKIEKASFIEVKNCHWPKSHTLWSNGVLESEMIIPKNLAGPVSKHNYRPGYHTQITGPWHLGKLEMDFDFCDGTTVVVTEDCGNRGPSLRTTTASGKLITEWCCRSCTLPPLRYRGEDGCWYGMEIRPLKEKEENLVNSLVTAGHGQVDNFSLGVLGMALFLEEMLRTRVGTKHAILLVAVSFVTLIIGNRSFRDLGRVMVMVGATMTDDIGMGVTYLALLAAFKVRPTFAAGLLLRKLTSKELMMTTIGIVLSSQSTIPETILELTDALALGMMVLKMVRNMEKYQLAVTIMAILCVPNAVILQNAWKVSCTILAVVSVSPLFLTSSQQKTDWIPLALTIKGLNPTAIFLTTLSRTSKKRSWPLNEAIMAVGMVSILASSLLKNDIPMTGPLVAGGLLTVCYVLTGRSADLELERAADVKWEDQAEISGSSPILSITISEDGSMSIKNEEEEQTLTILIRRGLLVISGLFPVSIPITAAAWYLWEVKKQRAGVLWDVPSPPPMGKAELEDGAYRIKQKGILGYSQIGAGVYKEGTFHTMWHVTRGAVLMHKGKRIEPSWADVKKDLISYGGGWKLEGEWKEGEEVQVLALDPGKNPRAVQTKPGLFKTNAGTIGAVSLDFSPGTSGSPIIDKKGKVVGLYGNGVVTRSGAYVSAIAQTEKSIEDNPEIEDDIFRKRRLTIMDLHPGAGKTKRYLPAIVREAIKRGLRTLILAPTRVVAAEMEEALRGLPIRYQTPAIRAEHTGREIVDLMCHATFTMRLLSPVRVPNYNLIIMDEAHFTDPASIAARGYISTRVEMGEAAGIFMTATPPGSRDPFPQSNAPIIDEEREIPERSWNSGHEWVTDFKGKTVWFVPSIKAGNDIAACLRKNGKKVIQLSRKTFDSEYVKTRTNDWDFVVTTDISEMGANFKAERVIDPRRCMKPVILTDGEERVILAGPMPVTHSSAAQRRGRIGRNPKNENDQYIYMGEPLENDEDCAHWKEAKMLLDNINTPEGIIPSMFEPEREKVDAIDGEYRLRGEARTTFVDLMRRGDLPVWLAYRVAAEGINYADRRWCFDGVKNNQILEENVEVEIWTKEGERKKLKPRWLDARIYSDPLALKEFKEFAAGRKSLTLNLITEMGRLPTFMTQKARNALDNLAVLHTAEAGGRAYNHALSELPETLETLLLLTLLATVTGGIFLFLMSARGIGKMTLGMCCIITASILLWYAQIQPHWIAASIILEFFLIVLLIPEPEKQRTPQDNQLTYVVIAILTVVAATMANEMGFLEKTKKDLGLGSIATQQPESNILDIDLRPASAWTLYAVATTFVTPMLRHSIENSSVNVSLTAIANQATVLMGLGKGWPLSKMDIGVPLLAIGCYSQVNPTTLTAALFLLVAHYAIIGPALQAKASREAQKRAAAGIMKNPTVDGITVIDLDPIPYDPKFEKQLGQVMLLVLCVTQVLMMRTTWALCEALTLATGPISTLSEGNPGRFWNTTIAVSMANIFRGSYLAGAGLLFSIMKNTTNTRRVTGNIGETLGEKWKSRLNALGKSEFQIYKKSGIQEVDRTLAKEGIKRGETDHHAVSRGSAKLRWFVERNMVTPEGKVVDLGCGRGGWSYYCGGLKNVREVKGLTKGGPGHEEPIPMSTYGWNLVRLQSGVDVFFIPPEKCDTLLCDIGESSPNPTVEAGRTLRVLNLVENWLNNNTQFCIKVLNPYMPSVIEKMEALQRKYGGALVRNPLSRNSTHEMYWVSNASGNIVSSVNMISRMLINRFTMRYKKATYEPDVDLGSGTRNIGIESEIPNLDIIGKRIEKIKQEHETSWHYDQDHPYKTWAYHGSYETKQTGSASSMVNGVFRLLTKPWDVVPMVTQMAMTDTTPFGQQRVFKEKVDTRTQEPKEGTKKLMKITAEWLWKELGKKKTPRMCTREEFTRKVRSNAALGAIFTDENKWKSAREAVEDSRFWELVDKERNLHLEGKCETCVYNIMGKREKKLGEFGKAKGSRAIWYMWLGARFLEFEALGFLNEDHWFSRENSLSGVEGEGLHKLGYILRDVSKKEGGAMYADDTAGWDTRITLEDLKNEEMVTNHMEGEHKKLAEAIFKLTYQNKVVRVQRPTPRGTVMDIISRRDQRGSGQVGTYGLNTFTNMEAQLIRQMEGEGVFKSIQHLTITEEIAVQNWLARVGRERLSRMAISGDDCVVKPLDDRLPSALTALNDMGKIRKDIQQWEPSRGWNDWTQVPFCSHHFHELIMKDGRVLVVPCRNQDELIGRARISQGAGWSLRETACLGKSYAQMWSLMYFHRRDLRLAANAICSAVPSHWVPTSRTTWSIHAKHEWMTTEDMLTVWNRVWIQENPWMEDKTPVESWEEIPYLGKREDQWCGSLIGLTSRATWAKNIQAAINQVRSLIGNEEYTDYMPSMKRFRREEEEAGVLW

Broadly, the inhibition is the relative decrease from the control value, in per cent. Turning to `O=C(COC(=O)/C=C/c1cccc(Br)c1)NCc1cccs1`, the inhibition is -4.41% (inactive).

Regarding `COCCCNC(=O)Cn1cnc(C(=O)Nc2ccc(C)c(C)c2)n1`, the inhibition is -3.97% (inactive). Also, under setting [1], the inhibition turned out to be 0.615%.

As for `COc1cccc(Nc2nc(N)nc(-c3oc4ccccc4c3C)n2)c1`, the inhibition is -4.01% (inactive).

For the molecule `Cc1ccc(NS(=O)(=O)c2ccc(OCC(=O)NCC3CCCO3)cc2)cc1` (centres undefined), the inhibition was 2.96% (inactive).

As to `O=S(=O)(Nc1ccc2c(c1)nc1n2CCOC1)c1ccc(Cl)cc1`, the inhibition is -6.15% (inactive).

With `COc1cccc(/C=N/N2CCOCC2)c1O`, the inhibition was -2.67% (inactive).

`COc1ccc(O)c(/C=N/N2CCOCC2)c1`: the inhibition is -4.77% (inactive).

Consider `COc1ccc(C=C2NC(=O)NC2=O)cc1O`, for which the inhibition was 5.71% (inactive).

Regarding `COc1ccc(NC(=S)N(CCC(C)C)C(C)c2ccncc2)cc1` (centres undefined), the inhibition was 0.57% (inactive).

With `CCOC(=O)c1ccc(OCc2nc(-c3cccs3)no2)cc1`, the inhibition was -0.7% (inactive).

With `CN(C)S(=O)(=O)c1cccc(NC(=O)CO/N=C(\N)c2ccccc2)c1`, the inhibition was 2.16% (inactive).

As for `CC1CCN(C2=NC(=O)/C(=C/c3cn(-c4ccccc4)nc3-c3cccc(S(=O)(=O)N(C)C)c3)S2)CC1`, the inhibition is -0.56% (inactive).

In the case of `COc1ccc(-c2nn(-c3ccccc3)cc2/C=C2/SC(=S)N(CCC(=O)O)C2=O)cc1`, the inhibition is 11.8% (inactive).

On to `CN(C)S(=O)(=O)c1cccc(-c2nn(-c3ccccc3)cc2/C=C2\SC(=S)NC2=O)c1`, for which the inhibition was -16% (inactive).

`CCN1C(=O)/C(=C\c2cn(-c3ccccc3)nc2-c2cccnc2)SC1=S`: the inhibition is 2.99% (inactive).

In the case of `CCC(=O)Nc1ccc2c(c1)ncn2C`, the inhibition was -8.57% (inactive).

Consider `CCC(=O)Nc1ccc2ccccc2c1`, for which the inhibition is -7.67% (inactive).

Turning to `O=c1[nH]nc(-c2ccc(F)cc2)cc1Cc1ccccc1`, the inhibition was -7.66% (inactive).

Consider `N#C/C(=C\c1ccccc1OCc1ccc(C(=O)O)cc1)C(=O)Nc1ccc(O)cc1`, for which the inhibition is 27% (inactive).

With `COc1ccc(NC(=O)/C(C#N)=C\c2ccc(OCc3ccc(C(=O)O)cc3)c(OC)c2)cc1`, the inhibition is -8.98% (inactive).

Regarding `O=C(NCCCN1CCOCC1)c1ccc(S(=O)(=O)Nc2ccccc2)cc1`, the inhibition was -4.34% (inactive).

For `Cc1ccc(NC(=O)Nc2cc(C)on2)cc1`, the inhibition was -0.74% (inactive).

`CCNc1nc(SC(C(C)=O)C(C)=O)nc(N(C)C)n1`: the inhibition was -1.07% (inactive).

Turning to `COc1ccc([N+](=O)[O-])cc1NCC(=O)Nc1cccc(S(=O)(=O)N2CCCC2)c1`, the inhibition was -0.72% (inactive).

`O=C1C(c2ccncc2)=C(O)c2ccccc21`: the inhibition is 2.03% (inactive).

As for `O=C1C(c2c(O)[nH]c3ccccc23)=Nc2ccccc21`, the inhibition was -46.9% (inactive).

Consider `Clc1ccc(-c2nsc(N3CCOCC3)n2)c(Cl)c1`, for which the inhibition was -8.96% (inactive).

For the molecule `Cc1cc(C)c(NC(=O)CNC(=O)COC(=O)/C=C/c2cccs2)c(C)c1`, the inhibition was -7.3% (inactive).

`CCc1nnc(NS(=O)(=O)c2ccc(NC(=S)NC(=O)/C=C/c3ccc(OC)cc3)cc2)s1`: the inhibition is -1.6% (inactive).

`CCc1nnc(NS(=O)(=O)c2ccc(NC(=S)NC(=O)/C=C/c3ccccc3)cc2)s1`: the inhibition is 8.99% (inactive).

Take `CCc1nnc(NS(=O)(=O)c2ccc(NC(=O)/C=C/c3ccc(F)cc3)cc2)s1`: the inhibition was 3.59% (inactive).

`CCc1nnc(NS(=O)(=O)c2ccc(NC(=S)NC(=O)/C=C/c3ccc([N+](=O)[O-])cc3)cc2)s1`: the inhibition was 9.83% (inactive).

As to `CC(C)NC1(C#N)CCN(Cc2ccccc2)CC1`, the inhibition is 0% (inactive).

Take `CCOc1ccc(Nc2nc(C)cc(C)c2C#N)cc1`: the inhibition was 0% (inactive).

As to `COC(=O)c1sc(N)c(C(=O)OC)c1COC(=O)CNS(=O)(=O)c1cccc(C#N)c1`, the inhibition is -1.45% (inactive).

Turning to `COC(=O)c1cc(C)c(C)cc1NC1OC(CO)C(O)C1O` (centres undefined), the inhibition was -9.68% (inactive).

Regarding `C[C@H](CO)N1C[C@H](C)[C@@H](CN(C)C(=O)c2cnccn2)Oc2cc(C#CCC3CCCC3)ccc2S1(=O)=O`, the inhibition is -16.2% (inactive).

In the case of `O=C(NCc1ccccc1)N1CCC(CO)(CCc2ccccc2)CC1`, the inhibition was 5.32% (inactive).

On to `CC(C)C1Nc2ccc(S(N)(=O)=O)cc2C2C=CCC21` (centres undefined), for which the inhibition is 16% (inactive).

Consider `O=C(O)C1Nc2c(Cl)cc(Cl)c(Cl)c2C2C=CCC12` (centres undefined), for which the inhibition is 8.87% (inactive).

Take `CCOC(=O)N1CCC(NC(=O)CCS(=O)(=O)c2ccc3c(c2)CCN3C(C)=O)CC1`: the inhibition is 0% (inactive).

For the molecule `CCOC(=O)/C=C(\C)Sc1cc(=O)oc2ccccc12`, the inhibition was -12.1% (inactive).

Turning to `CCOC(=O)c1c(C)oc2c1cc(O)c1ccccc12`, the inhibition was 18.5% (inactive).

For the molecule `O=C(O)COc1ccc(/C=C/C(=O)c2ccc3ccccc3c2)cc1`, the inhibition is 21.6% (inactive).

Regarding `CCOc1ccc(/C=C/C(=O)c2ccccc2)cc1`, the inhibition is -8.48% (inactive).

With `CCOC(=O)c1[nH]nc2c1C(=O)N(Cc1ccccc1)C2=O`, the inhibition was -0.68% (inactive).

In the case of `CCCCNC(=O)c1sc2ncnc(N3CCc4ccccc4C3)c2c1C`, the inhibition was -8.03% (inactive).

Regarding `Cc1cccc(NC(=S)N(Cc2ccc(Cl)cc2)Cc2ccc(C(=O)O)cc2)c1`, the inhibition was -0.79% (inactive).

For the molecule `Cc1cc(C)cc(NC(=S)N(Cc2ccc(Br)cc2)Cc2ccc(C(=O)O)cc2)c1`, the inhibition was -6.24% (inactive).

With `CC1CCCN(C(=O)CCNC(=O)Cn2cnc3ccccc3c2=O)C1` (centres undefined), the inhibition was -2.67% (inactive).

Regarding `NS(=O)(=O)c1ccc(Sc2ccc3ccccc3c2)nc1`, the inhibition is -5.01% (inactive).

On to `COc1ccc(S(=O)(=O)Oc2ccc3ccccc3c2)cc1`, for which the inhibition was 0.73% (inactive).

For `COC(=O)c1ccc(NC(=O)C(=O)N2CCN(C(=S)Nc3cccc(C)c3C)CC2)cc1`, the inhibition was -4.36% (inactive).

In the case of `COc1ccc(NC(=O)Cc2c(C(=O)O)n(C)c3ccccc23)cc1OC`, the inhibition is -17.2% (inactive).

As to `C[C@H](CO)N1C[C@H](C)[C@@H](CN(C)C(=O)Nc2ccccc2)Oc2c(NC(=O)Cc3ccccc3)cccc2C1=O`, the inhibition was -4% (inactive).

With `COC(=O)c1cc2c(-c3ccccc3)cc3ccccn3c-2c1C(=O)OC`, the inhibition was 27.1% (inactive).

Turning to `COC(=O)c1c(C(=O)OC)c2ccccn2c1C(=O)c1ccccc1`, the inhibition was -4.66% (inactive).

`COc1ccc(CN(C)C(C)C(=O)Nc2ccc(S(=O)(=O)N3CCCCC3)cc2)cc1F` (centres undefined): the inhibition is 0.37% (inactive).

Regarding `CSCCC(C(=O)OCC(=O)c1ccc(C)c(C)c1)N1C(=O)c2cc(Cl)c(Cl)cc2C1=O` (centres undefined), the inhibition is 10.7% (inactive).

In the case of `O=C1NCCCC2c3c(cc(Br)c(O)c3Br)OC12N1CCOCC1` (centres undefined), the inhibition is 17% (inactive). Besides, the inhibition under setting [1] was -2.28%.

With `O=C1NCCCC2c3c(cc(Br)c(O)c3Br)OC12N1CCCCC1` (centres undefined), the inhibition was 10.4% (inactive).

`CCOC(=O)C(NC(=O)Cc1ccccc1)(Nc1cc(C)on1)C(F)(F)F` (centres undefined): the inhibition is -5.64% (inactive).

Regarding `CCCn1c(SCC(=O)c2[nH]c(C)c(C(C)=O)c2C)n[nH]c1=O`, the inhibition was -15.1% (inactive).

Consider `COc1ccc(CCNC(=O)C2CC(c3ccc([N+](=O)[O-])cc3)=NO2)cc1` (centres undefined), for which the inhibition was 2.79% (inactive).

Take `CN(C1CCCCC1)S(=O)(=O)c1cn(C)c(=O)n(C)c1=O`: the inhibition was -3.31% (inactive).

In the case of `COc1cc(C=NNC(=O)c2ccccc2NS(=O)(=O)c2cccs2)cc(OC)c1O`, the inhibition is 2.21% (inactive).

In the case of `O=C(NN=Cc1ccc(O)cc1)c1ccccc1NS(=O)(=O)c1cccs1`, the inhibition is 2.92% (inactive).

Turning to `O=c1cc(-c2nn[nH]n2)[nH]c(=O)[nH]1`, the inhibition was -0.8% (inactive).

`O=C(CN1C(=O)c2cccc([N+](=O)[O-])c2C1=O)N1CCc2ccccc2C1`: the inhibition was -5.49% (inactive).

Regarding `O=c1c(C(c2ccc(O)cc2)c2c(O)nc3n(c2=O)CCCS3)c(O)nc2n1CCCS2`, the inhibition was 60.7% (inactive).

Turning to `O=c1c(C(c2ccc(Cl)cc2)c2c(O)nc3n(c2=O)CCS3)c(O)nc2n1CCS2`, the inhibition is 3.89% (inactive).

On to `O=c1c(C(c2ccc(F)cc2)c2c(O)nc3n(c2=O)CCS3)c(O)nc2n1CCS2`, for which the inhibition is -0.78% (inactive).

On to `O=c1c(C(c2ccc(Br)cc2)c2c(O)nc3n(c2=O)CCS3)c(O)nc2n1CCS2`, for which the inhibition was 11.7% (inactive).

Turning to `O=Cc1ccc(F)c([B-](F)(F)F)c1`, the inhibition is -5.86% (inactive).

Take `COc1ccc(N2CC(C(=O)NC3CCCCC3)CC2=O)cc1` (centres undefined): the inhibition was -15.2% (inactive).

As to `NC(=S)N=Nc1c(O)[nH]c2ccc(F)cc12`, the inhibition is 1.93% (inactive).

`NC(=S)N=Nc1c(O)[nH]c2ccccc12`: the inhibition was -8.45% (inactive).

Consider `Cc1ccc(C)c(S(=O)(=O)NC2CCSC2=O)c1` (centres undefined), for which the inhibition was 0% (inactive).

Regarding `COc1ccc(NS(=O)(=O)c2cc(NC(=O)c3cccc(OCc4c(C)noc4C)c3)ccc2OC)cc1`, the inhibition was -4.53% (inactive).

As to `Clc1ccc(Oc2nc(Oc3ccc(Cl)cc3)nc(N3CCOCC3)n2)cc1`, the inhibition is 5.62% (inactive).

Regarding `CC(NC(=O)C12CC3CC(CC(C3)C1)C2)C(=O)N/N=C/C1=C(N2CCOCC2)C(=C\c2ccccc2)/CC1` (centres undefined), the inhibition is -2.59% (inactive).

Turning to `CN(C)c1cccc2c1C(=O)c1ccccc1C2=O`, the inhibition was 2.91% (inactive).

As to `CN(CCO)C(=O)c1cccc2c1-c1ccccc1C2=O`, the inhibition was 2.07% (inactive).

As to `Cc1nnc(NC(=O)CSc2nnc(CCNC(=O)c3ccccc3F)n2C)s1`, the inhibition was -9.78% (inactive).

As to `Cc1oc2c(O)c(O)ccc2c(=O)c1-c1ccccc1`, the inhibition is 1.39% (inactive).

Turning to `O=C1c2ccccc2C(=O)c2c1ccc(O)c2O`, the inhibition is 0% (inactive).

As for `O=C(O)c1cccc(O)c1O`, the inhibition was 2.93% (inactive).

For `Cc1cc(=O)oc2c(O)c(O)ccc12`, the inhibition is 0.73% (inactive).

Consider `CC(C)(Oc1ccc(Cl)cc1)C(=O)Nc1ccc2oc(-c3ccncc3)nc2c1`, for which the inhibition was 2.08% (inactive).

For the molecule `COc1cc(C)c(S(=O)(=O)NCc2ccc3c(c2)OCO3)cc1C`, the inhibition was -1.39% (inactive).

As to `Cc1nn(-c2ccccc2)nc1CNC(=O)C(C)Cc1ccccc1` (centres undefined), the inhibition was -2.38% (inactive).

For the molecule `O=C(C1=C[C@H](C2CCCCC2)C[C@H](OCc2ccc(CO)cc2)O1)N1CCOCC1`, the inhibition was -6.54% (inactive).
